From PubChem
Rows were chosen to be rich in hits. Some 1.3% of all compounds tested hit in one or more screens of this group.
PTAP TSG101 blk = blocks PTAP/TSG101 interaction to inhibit HIV-1 budding; AID 493005; Fluorescence polarization, FITC-PTAP peptide / Tsg101 binding; Q99816; 340,000 tested, under 10 active; Potency, µM (series often up to 115 µM), hits mostly inhibitors; active means well fitted inhibition curve with a large enough effect in the main read-out, with a control signal flat, not every such curve was filed as active; inconclusive means small, poorly fitted or top-dose-only effect, or effect the other way, or a change in a side signal; inactive means no such curve, though single readings can be large or run the other way
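FP read-out: FITC-PTAP peptide, 50 nM final, binding Tsg101 binding domain, 10 uM final; 20 min, r.t.; 10 mM HEPES pH 7.5, 0.15 M NaCl, 0.01% Tween 20, 3 mM EDTA, 0.1 mM TCEP.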
TRPML1 ag = human mucolipin-1 channel agonism; TRPML1-expressing cells, Ca2+ dye fluorescence, FDSS; activation, % (no concentration beside the values); 0.12% of 410,000 active
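Calcium fluorescence on an FDSS kinetic reader gave the read-out. Tet-induced TRPML1-DL cells were plated overnight, dye-loaded (Ca8 with quencher, 45-90 min, room temperature, dark), then read 110 s after compound addition, and again 110 s after 4uM final 54-4 (EC80).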
BRCA1 expr act = BRCA1 expression activation. Potency, µM (highest dose often 46.1 µM), hits mostly activators. 1.1% of 380,000 active. MCF7-BRCA1-FFLuc reporter, luminescence, 48 h; response scale: scaled: vehicle 0%, 10 µM genistein 100%; active means well fitted activation curve with a large enough effect; inconclusive means small, poorly fitted or top-dose-only effect; inactive means no such curve, though single readings can be large or run the other way; further: nearly all actives have a fitted effect of over 80% in size
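Reporter cells (MCF7, BRCA1 promoter-firefly luciferase) received library compounds across a concentration series for 48 h. End-point luminescence was measured and concentration-effect curves derived after normalization.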
PKM2 act = increases activity of human pyruvate kinase M2; purified PKM2, Kinase-Glo ATP luminescence, activation; response scale: 0% is enzyme alone, no compound; P14618; AID 1631; 0.34% of 260,000 active; Potency, µM (top dose mostly 57.5 µM), most hits filed as activators; active means well fitted activation curve with a large enough effect; inconclusive means small, poorly fitted or top-dose-only effect; inactive means no such curve, though single readings can be large or run the other way; further: nearly all actives have a fitted effect of over 55% in size
Target sequence (P14618 whole entry, looked up): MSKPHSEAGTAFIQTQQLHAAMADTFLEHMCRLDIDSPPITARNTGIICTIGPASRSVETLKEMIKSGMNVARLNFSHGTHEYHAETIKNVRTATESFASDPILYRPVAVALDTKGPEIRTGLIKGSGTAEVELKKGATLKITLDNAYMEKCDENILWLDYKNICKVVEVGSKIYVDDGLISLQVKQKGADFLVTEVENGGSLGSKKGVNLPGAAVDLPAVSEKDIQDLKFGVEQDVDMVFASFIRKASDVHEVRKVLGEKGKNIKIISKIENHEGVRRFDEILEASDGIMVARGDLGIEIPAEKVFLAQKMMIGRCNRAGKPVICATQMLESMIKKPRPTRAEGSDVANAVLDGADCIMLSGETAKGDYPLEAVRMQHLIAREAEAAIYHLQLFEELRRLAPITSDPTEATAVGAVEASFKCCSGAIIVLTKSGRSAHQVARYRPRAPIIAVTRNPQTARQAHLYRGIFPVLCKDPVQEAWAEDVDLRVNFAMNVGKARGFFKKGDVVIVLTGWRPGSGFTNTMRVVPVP
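Purified hPK-M2 (>95%) run at intermediate activity with 0.1 mM ADP and 0.5 mM PEP in 50 mM imidazole pH 7.2, KCl, MgCl2; 1 h room temperature. ATP formed read by Kinase-Glo luminescence; normalized to uninhibited and no-enzyme controls.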
IL-2 act = activators of IL-2 | 0.065% of 360,000 active | activation, % (series mostly up to about 46 µM) | IL-2 activation reporter assay, cell-based qHTS; stimulated with anti-CD3/CD4/CD28 beads; in transgenic mouse T cells | AID 652025
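First, unstimulated transgenic mouse T cells were exposed to compound for 60 min. Next, anti-CD3/anti-CD4-coated beads with anti-CD28 were added. Finally, after 18 h at 37 degrees C, EGFP and DsRed were imaged.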
TRPML1 blocker = blocks the human TRPML1 channel. activity change, negative = inhibition, % (concentration not given with the values). Q9GZU1. TRPML1-inducible cells, Ca2+ dye fluorescence, FDSS; hits give low values; inhibition of EC80 agonist-evoked calcium signal. 0.02% of 390,000 active. AID 624415; in the data active means activity change below about -50%; inconclusive means between about -30% and that limit;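 further: stimulus is agonist 54-4 at its EC80 concentration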
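Calcium fluorescence in TRPML1-DL cells induced overnight with Tet: a 110 s read after compound pin addition, then a 110 s antagonist read after challenge with 54-4 at 4 uM final (EC80).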
Of the large screens only hits and unclear results are named; the others gave an inactive call. Unless noted, no stated cut-off is given here; in the data, active means activation above about 50%; inconclusive means mostly about 30% to 49%; inactive means weaker than that.

CCN(CC)C(=S)SCC(=O)c1ccc(Br)cc1	BRCA1 expr act 13µM
COc1cc(NC(=O)c2c(OC)cccc2OC)ccc1NC(=O)c1cc2ccccc2o1	BRCA1 expr act 11µM
CN(C)c1ccc(/C=C/c2ccnc3cc(Cl)ccc23)cc1	TRPML1 ag 105 (no result: PTAP TSG101 blk, PKM2 act, IL-2 act, TRPML1 blocker)
COc1ccc(-c2nc(NC(=O)c3[nH]c(C)c(C(C)=O)c3C)sc2C)cc1	PKM2 act 7.9µM
O=C(Nc1ccc2[nH]ccc2c1)c1cccs1	BRCA1 expr act 3.2µM (no result: PTAP TSG101 blk)
CNc1ncnc2c1cnn2-c1ccc(C)c(C)c1	none (no result: PTAP TSG101 blk, BRCA1 expr act, PKM2 act, IL-2 act)
CCC(=O)c1cn(CC(=O)NCc2ccco2)c2ccccc12	BRCA1 expr act 11.2µM
Cc1cc(C)nc(Nc2ccc(C(=O)O)cc2)n1	BRCA1 expr act 2.8µM
CCN(CC)C(=O)Cn1c(=O)c2ccccc2n2c(=S)sc(-c3cccc(C)c3)c12	PTAP TSG101 blk inconclusive, IL-2 act 94
c1ccc(-c2nnc(Cn3c4ccccc4c4nc5ccccc5nc43)o2)cc1	none (no result: PKM2 act)
CCOC(=O)Cc1ccc(NC(=O)NCc2cccn2Cc2ccccc2)cc1	none (no result: PTAP TSG101 blk, BRCA1 expr act, PKM2 act, IL-2 act)
CCOC(=O)C1CCN(C(=O)c2cc3c(C)cc(C)cc3[nH]2)CC1	none (no result: PKM2 act)
COc1ccc(/C=C/c2ccncc2)cc1	BRCA1 expr act 10µM
CN(C)c1ccc(/C=C/c2ccncc2)cc1	BRCA1 expr act 7.9µM
O=c1/c(=C\c2ccc(O)cc2)sc2nc(-c3ccccc3)c(-c3ccccc3)n12	IL-2 act 99 (no result: TRPML1 ag, TRPML1 blocker)
COc1ccc(/C=C2\C=Cc3ccccc32)cc1OC	none (no result: PTAP TSG101 blk, PKM2 act, IL-2 act, TRPML1 blocker)
CN(C)C(=O)CSc1nnc(CCN)o1	none
O=C(Nc1ccc(F)cc1)c1ccc2snnc2c1	none
O=C(CCN1C(=O)/C(=C/c2cccs2)SC1=S)Nc1cccc(O)c1	PKM2 act 5µM
Cc1cccc(NC(=O)c2ccc(C(=O)Nc3cccc(C)c3C)cc2)c1C	none (no result: PTAP TSG101 blk, BRCA1 expr act, PKM2 act, IL-2 act)
CCC(CC)=NNc1ccc(S(N)(=O)=O)cc1[N+](=O)[O-]	PKM2 act 18µM
CCN(CC)c1ccc(/C=C2\C(=O)c3ccc(C(=O)O)cc3C2=O)cc1	PTAP TSG101 blk inconclusive, TRPML1 ag 77.8
Cc1ccc2ncnc(NCc3ccco3)c2c1	none (no result: PTAP TSG101 blk, PKM2 act, IL-2 act, TRPML1 blocker)
Cc1nc2ccc(N=NN(C)C)cc2[nH]1	PKM2 act 10µM
COc1ccc(C(=O)/C=C2\Sc3ccccc3N2C)cc1	none
CC(=O)OCC(NC(=O)C1CCCN1C(=O)OC(C)(C)C)C1OC(n2cc(F)c(=O)[nH]c2=O)C(OC(C)=O)C1OC(C)=O (stereo not given)	none (no result: PTAP TSG101 blk, BRCA1 expr act, PKM2 act, IL-2 act)
CCOC(=O)/C(C#N)=C\c1ccc(CC)s1	none
COC(=O)Cc1c(C)c2ccc(OC3CCCCC3=O)c(C)c2oc1=O (stereo not given)	none (no result: PKM2 act)
O=C(NCCCN1CCCC1=O)c1cc2c(s1)CCCCC2	BRCA1 expr act 11.2µM (no result: TRPML1 ag, TRPML1 blocker)
O=C(NCc1ccccc1)c1ccc(C(=O)N(C2CCCCC2)C2CCCCC2)cc1	TRPML1 ag 118.6, TRPML1 blocker inconclusive
Cc1nnc2c(Nc3cccc(O)c3)nc3ccccc3n12	none (no result: PTAP TSG101 blk, BRCA1 expr act, PKM2 act, IL-2 act)
O=C1c2cccc3c(O)ccc(c23)C(=O)N1c1ccc(Cl)cc1	PTAP TSG101 blk inconclusive, TRPML1 ag 103.7 (no result: PKM2 act)
Cn1c2ccccc2c2nnc(SCC(=O)NC3CCCC3)nc21	none (no result: PKM2 act)
O=C(NC1CCCCC1)C(=S)NCc1ccccc1	none
CCc1ccc(NC(=S)NC(=O)CC(C)C)cc1	BRCA1 expr act 6.3µM
COc1ccccc1N1CCN(c2ccc3cc(S(=O)(=O)N4CCCCC4)ccc3n2)CC1	TRPML1 ag 96
CN(C)CCNC(=O)CN1C(=O)COc2ccc(S(=O)(=O)N3CCCC3)cc21	none (no result: PTAP TSG101 blk, PKM2 act, IL-2 act)
Cc1nn(C)c(C)c1CNC(=O)Nc1ccc(Cl)cc1	BRCA1 expr act 6.3µM
CCn1c(-c2cc(-c3ccc(OC(C)C)cc3)nc3ccccc23)n[nH]c1=S	BRCA1 expr act 7.1µM
Cc1cc(C)nc(Nc2ccc(O)cc2)n1	none (no result: PKM2 act)
